NALP1 yeast inh – NALP1 inhibition; S. cerevisiae NALP1/ASC/caspase-1 growth, X-gal OD620, 72 h; inhibition, % at 10 µM; hit rate 0.61% among 280,000; in the data active means inhibition mostly above about 24%, no sharp cut-off; inactive means mostly below about 32%
NALP3 yeast inh – blocks the NALP3 inflammasome reconstituted in yeast; Yeast reconstituted NLRP3/ASC/caspase-1, beta-gal luminescence, 24 h; inhibition, % at 10 µM; hit rate 0.39% among 330,000;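 active means inhibition of 50% or more; inactive means inhibition below 50%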;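 further: plate controls were induced DMSO wells for no effect and uninduced yeast grown without galactose for full effect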
tim10-1 inh – inhibits growth of tim10-1 mutant yeast; S. cerevisiae tim10-1 ts strain growth, BacTiter-Glo, 24 h; inhibition, % at 20 µM; hit rate 2.2% among 330,000; AID 463190;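 active means inhibition of at least 40%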;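 further: mutant grown at 25 °C; 0% = DMSO wells with yeast and 100% = wells holding no yeast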
V-ATPase pHluor – alters yeast V-ATPase proton transport. response, % at 10 µM. hit rate 0.37% among 350,000. S. cerevisiae, pHLuorin cytosolic pH fluorescence. AID 504577; in the data active means response mostly above about 7.3%, no sharp cut-off; inactive means mostly below about 5.4%; further: actives read high
TIM10 inh – inhibits growth of TIM10 yeast strain | S. cerevisiae TIM10 strain growth, BacTiter-Glo luminescence, 24 h | hit rate 1.4% among 330,000 | inhibition, % at 10 µM;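 active means inhibition of 40% or more at the single tested concentration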;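 further: wild-type TIM10 isogenic control strain grown at permissive 25 °C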
tim23-1 inh – growth inhibitors of tim23-1 mutant yeast; hit rate 1.3% among 330,000; AID 463212; inhibition, % at 20 µM; S. cerevisiae tim23-1 growth, BacTiter-Glo luminescence, 24 h;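 active means growth inhibition of the mutant yeast at or above 50%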;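 further: temperature-sensitive mutant grown at 25 °C; plate controls were DMSO-treated mutant yeast for no effect and medium wells lacking yeast for full effect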
* marks the source's active call; other numbers are inactive results. Shown are actives, neighbours in structure and some others; about 4.2% of the full set was active somewhere.

Screening CCN(CC)CC(=O)Nc1sc(C)cc1C(=O)c1ccccc1 returned NALP1 yeast inh 10, NALP3 yeast inh 22, tim10-1 inh 7, V-ATPase pHluor -5, TIM10 inh 12 and tim23-1 inh 35.
Fc1cccc(Cl)c1Cc1noc(/C=C/c2ccccc2)n1 was read as NALP1 yeast inh 28*, NALP3 yeast inh 20, tim10-1 inh -2, V-ATPase pHluor 2, TIM10 inh 9 and tim23-1 inh 8.
`O=C(c1cc(-c2ccccn2)nc2c(Cl)cccc12)N1CCN(C(=O)C2CCCO2)CC1` (stereo unspecified) gave NALP1 yeast inh 38*, NALP3 yeast inh 2, tim10-1 inh 22, V-ATPase pHluor 0, TIM10 inh 15 and tim23-1 inh 18.
For OC1(c2ccc3c(c2)OCO3)CCN(Cc2ccccn2)CC1 the results were NALP1 yeast inh 30*, NALP3 yeast inh 4, tim10-1 inh -11, V-ATPase pHluor 1, TIM10 inh -18 and tim23-1 inh 12.
Screening CCCCCCN1C[C@H](n2cc(-c3ccc(F)cc3)nn2)[C@@H](O)C[C@@H]1c1ccc(OC)cc1 returned V-ATPase pHluor 1.
`Cc1ccc(NS(=O)(=O)c2cccc(C(=O)NCCCN3CCOCC3)c2)cc1` gave NALP3 yeast inh 8, tim10-1 inh -22, V-ATPase pHluor 0, TIM10 inh 1 and tim23-1 inh -22.
`Cc1cc(C)c(NS(=O)(=O)c2ccc(NC(=O)/C=C/C(=O)O)cc2)c(C)c1` gave NALP1 yeast inh 51*, NALP3 yeast inh -7, tim10-1 inh 9, TIM10 inh 6 and tim23-1 inh 7.
For O=[N+]([O-])c1cc2no[n+]([O-])c2cc1N1CCCCC1 the results were V-ATPase pHluor 42*.
For O=c1nc2n(c3ccccc13)Cc1ccccc1-2 the results were NALP1 yeast inh 3.
For CCN1CCN(C(=O)/C=C/c2ccc([N+](=O)[O-])cc2)CC1 the results were NALP1 yeast inh 34, NALP3 yeast inh -5, tim10-1 inh 2, V-ATPase pHluor 5, TIM10 inh 13 and tim23-1 inh 21.
O=C(CNC(=S)N(CCCN1CCOCC1)Cc1cccs1)NCc1ccccc1Cl was read as NALP1 yeast inh -8, NALP3 yeast inh 7, tim10-1 inh -6, V-ATPase pHluor -1, TIM10 inh 11 and tim23-1 inh 9.
Screening Cc1cc(C)cc(N2C(=O)CC(Sc3ccccc3C(=O)O)C2=O)c1 (stereo unspecified) returned NALP1 yeast inh 10, NALP3 yeast inh 18, tim10-1 inh 29, V-ATPase pHluor 2, TIM10 inh 17 and tim23-1 inh 23.
For COCCN(Cc1ccccc1)C(=O)c1cc(S(=O)(=O)N2CCCCCC2)ccc1OC the results were NALP3 yeast inh 3, tim10-1 inh 6, V-ATPase pHluor -3, TIM10 inh 11 and tim23-1 inh 9.
CCC(C)NC(=O)Cc1ccc(-c2ccccc2)cc1 (stereo unspecified) was read as NALP1 yeast inh -36, NALP3 yeast inh -8, tim10-1 inh 24, V-ATPase pHluor 88*, TIM10 inh 10 and tim23-1 inh 6.
CCCNC(=O)c1onc(CSc2ccccn2)c1C(=O)NCCC was read as NALP1 yeast inh 2, NALP3 yeast inh 19, tim10-1 inh 14, V-ATPase pHluor 22*, TIM10 inh 1 and tim23-1 inh 5.
`O=C(Nc1ccc(Cl)cc1)OC(CN1CCCCC1)C(F)(F)F` (stereo unspecified) gave NALP1 yeast inh 25*, NALP3 yeast inh 31, tim10-1 inh 6, V-ATPase pHluor 0, TIM10 inh 2 and tim23-1 inh 15.
Cc1ccc(S(=O)(=O)Nc2cccc(-c3ccc(N4CCCCCC4)nn3)c2)cc1 was read as NALP1 yeast inh 16, NALP3 yeast inh 16, tim10-1 inh 19, V-ATPase pHluor 0, TIM10 inh -2 and tim23-1 inh 16.
`CN(C)C(C)(C)C#CCC(c1ccccc1)c1ccccc1` gave NALP1 yeast inh 64*, NALP3 yeast inh 29, tim10-1 inh -1, V-ATPase pHluor -2, TIM10 inh 9 and tim23-1 inh 13.
`COc1cccc2cc(C(=O)Oc3ccccc3)c(=O)oc12` gave NALP1 yeast inh -4, NALP3 yeast inh 8, tim10-1 inh 5, V-ATPase pHluor 0, TIM10 inh 1 and tim23-1 inh 10.

Screening data as filed in PubChem.
